# Test results reported in PubChem BioAssay AID1159580 (chemical genetic matrix, 2015).
# Hit rate of the full screen: of about 5,500 compounds, about 2,000 (36%) were called active. About 18% were inconclusive and are not listed. Some of the results follow. A number with no mark means an inactive call. Cut-off read from the data, not from the text of the source: active = normalized growth mostly below about 0.91 (no sharp cut-off); inconclusive = no clear call, values can overlap the other calls; inactive = mostly above about 0.92.
# Test: chemical genetic growth profiling, strain panel (AID 1159580);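 note: tested at 20 µM; growth read once vehicle control cultures reached saturation at 30 °C; 1 = growth at the plate median or of vehicle wells; lower values mean less growth of the strain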
# Conditions: growth OD
structure (smiles),measurement,setting,value
CO[C@]12C[C@@H](COC(=O)c3cncc(Br)c3)CN(C)[C@@H]1Cc1cn(C)c3cccc2c13,normalized growth,"S. cerevisiae deletion strains, locus YJR075W, strain HOC1, active compounds read low",0.994
same,normalized growth,"S. cerevisiae deletion strains, locus YKL009W, strain mrt4, active compounds read low",0.968
same,normalized growth,"S. cerevisiae deletion strains, locus YKL068W, active compounds read low",0.997
same,normalized growth,"S. cerevisiae deletion strains, locus YKL085W, strain MDH1 (second series), active compounds read low",0.995
same,normalized growth,"S. cerevisiae deletion strains, locus YKL085W, strain MDH1, active compounds read low",0.995
same,normalized growth,"S. cerevisiae deletion strains, locus YKL160W, strain elf1, active compounds read low",0.984
same,normalized growth,"S. cerevisiae deletion strains, locus YKL190W, strain CNB1, active compounds read low",0.999
same,normalized growth,"S. cerevisiae deletion strains, locus YKR001C, strain vps1, active compounds read low",1.02
same,normalized growth,"S. cerevisiae deletion strains, locus YKR026C, strain gcn3, active compounds read low",1.03
same,normalized growth,"S. cerevisiae deletion strains, locus YKR091W, strain srl3, active compounds read low",0.981
same,normalized growth,"S. cerevisiae deletion strains, locus YLL001W, strain dnm1, active compounds read low",0.965
same,normalized growth,"S. cerevisiae deletion strains, locus YLL026W, active compounds read low",0.989
same,normalized growth,"S. cerevisiae deletion strains, locus YLL041C, strain sdh2, active compounds read low",0.998
same,normalized growth,"S. cerevisiae deletion strains, locus YLR027C, strain aat2, active compounds read low",0.964
same,normalized growth,"S. cerevisiae deletion strains, locus YLR039C, strain RIC1, active compounds read low",1.34 [resistant] (active)
same,normalized growth,"S. cerevisiae deletion strains, locus YLR058C, strain SHM2, active compounds read low",1
same,normalized growth,"S. cerevisiae deletion strains, locus YLR102C, strain apc9, active compounds read low",1.01
same,normalized growth,"S. cerevisiae deletion strains, locus YLR113W, strain HOG1, active compounds read low",0.954
same,normalized growth,"S. cerevisiae deletion strains, locus YLR221C, strain rsa3, active compounds read low",0.973
same,normalized growth,"S. cerevisiae deletion strains, locus YLR258W, strain gsy2, active compounds read low",0.997
same,normalized growth,"S. cerevisiae deletion strains, locus YLR262C, strain YPT6 (second series), active compounds read low",1.07
same,normalized growth,"S. cerevisiae deletion strains, locus YLR262C, strain YPT6, active compounds read low",1.45 [resistant] (active)
same,normalized growth,"S. cerevisiae deletion strains, locus YLR268W, strain sec22, active compounds read low",1.01
same,normalized growth,"S. cerevisiae deletion strains, locus YLR320W, strain mms22, active compounds read low",0.983
same,normalized growth,"S. cerevisiae deletion strains, locus YLR330W, strain CHS5, active compounds read low",1.01
same,normalized growth,"S. cerevisiae deletion strains, locus YLR342W, strain FKS1 (second series), active compounds read low",0.968
same,normalized growth,"S. cerevisiae deletion strains, locus YLR342W, strain FKS1, active compounds read low",0.975
same,normalized growth,"S. cerevisiae deletion strains, locus YLR357W, strain rsc2, active compounds read low",0.969
same,normalized growth,"S. cerevisiae deletion strains, locus YLR370C, strain arc18, active compounds read low",0.985
same,normalized growth,"S. cerevisiae deletion strains, locus YLR371W, strain rom2, active compounds read low",1.01
same,normalized growth,"S. cerevisiae deletion strains, locus YLR384C, strain iki3, active compounds read low",0.991
same,normalized growth,"S. cerevisiae deletion strains, locus YLR418C, strain cdc73, active compounds read low",1.03
same,normalized growth,"S. cerevisiae deletion strains, locus YML016C, strain PPZ1, active compounds read low",1.01
same,normalized growth,"S. cerevisiae deletion strains, locus YML032C, strain rad52, active compounds read low",1.01
same,normalized growth,"S. cerevisiae deletion strains, locus YML120C, strain ndi1, active compounds read low",0.993
same,normalized growth,"S. cerevisiae deletion strains, locus YML124C, strain tub3, active compounds read low",1.01
same,normalized growth,"S. cerevisiae deletion strains, locus YMR058W, strain fet3, active compounds read low",0.992
same,normalized growth,"S. cerevisiae deletion strains, locus YMR078C, strain ctf18, active compounds read low",1
same,normalized growth,"S. cerevisiae deletion strains, locus YMR125W, strain sto1, active compounds read low",0.977
same,normalized growth,"S. cerevisiae deletion strains, locus YMR129W, active compounds read low",0.977
same,normalized growth,"S. cerevisiae deletion strains, locus YMR205C, strain PFK2, active compounds read low",0.977
same,normalized growth,"S. cerevisiae deletion strains, locus YMR223W, strain ubp8, active compounds read low",0.984
same,normalized growth,"S. cerevisiae deletion strains, locus YMR231W, strain pep5, active compounds read low",0.997
same,normalized growth,"S. cerevisiae deletion strains, locus YMR263W, strain SAP30, active compounds read low",0.997
same,normalized growth,"S. cerevisiae deletion strains, locus YMR307W, strain GAS1, active compounds read low",1.08
same,normalized growth,"S. cerevisiae deletion strains, locus YNL067W, strain RPL9B, active compounds read low",0.985
same,normalized growth,"S. cerevisiae deletion strains, locus YNL071W, strain lat1, active compounds read low",0.944
same,normalized growth,"S. cerevisiae deletion strains, locus YNL128W, strain TEP1, active compounds read low",1.01
same,normalized growth,"S. cerevisiae deletion strains, locus YNL153C, strain GIM3, active compounds read low",0.99
same,normalized growth,"S. cerevisiae deletion strains, locus YNL183C, strain NPR1, active compounds read low",0.912
same,normalized growth,"S. cerevisiae deletion strains, locus YNL209W, strain ssb2, active compounds read low",0.996
same,normalized growth,"S. cerevisiae deletion strains, locus YNL233W, strain BNI4, active compounds read low",0.997
same,normalized growth,"S. cerevisiae deletion strains, locus YNL248C, strain rpa49, active compounds read low",0.934
same,normalized growth,"S. cerevisiae deletion strains, locus YNL250W, strain rad50, active compounds read low",1
same,normalized growth,"S. cerevisiae deletion strains, locus YNL271C, strain bni1, active compounds read low",1.01
same,normalized growth,"S. cerevisiae deletion strains, locus YNL298W, strain CLA4, active compounds read low",1.01
same,normalized growth,"S. cerevisiae deletion strains, locus YNL307C, strain MCK1, active compounds read low",0.975
same,normalized growth,"S. cerevisiae deletion strains, locus YNL322C, strain KRE1 (second series), active compounds read low",0.985
same,normalized growth,"S. cerevisiae deletion strains, locus YNL322C, strain KRE1, active compounds read low",1
same,normalized growth,"S. cerevisiae deletion strains, locus YNR049C, strain mso1, active compounds read low",0.993
same,normalized growth,"S. cerevisiae deletion strains, locus YNR052C, strain pop2, active compounds read low",1
same,normalized growth,"S. cerevisiae deletion strains, locus YOL006C, strain TOP1, active compounds read low",1.06
same,normalized growth,"S. cerevisiae deletion strains, locus YOL012C, strain htz1",1.03
same,normalized growth,"S. cerevisiae deletion strains, locus YOL147C, strain pex11, active compounds read low",1.01
same,normalized growth,"S. cerevisiae deletion strains, locus YOR001W, strain rrp6, active compounds read low",0.972
same,normalized growth,"S. cerevisiae deletion strains, locus YOR061W, strain CKA2, active compounds read low",1
same,normalized growth,"S. cerevisiae deletion strains, locus YOR069W, strain VPS5, active compounds read low",1
same,normalized growth,"S. cerevisiae deletion strains, locus YOR070C, strain gyp1, active compounds read low",0.994
same,normalized growth,"S. cerevisiae deletion strains, locus YOR080W, strain dia2, active compounds read low",0.983
same,normalized growth,"S. cerevisiae deletion strains, locus YOR083W, strain WHI5, active compounds read low",0.978
same,normalized growth,"S. cerevisiae deletion strains, locus YOR106W, strain vam3, active compounds read low",0.968
same,normalized growth,"S. cerevisiae deletion strains, locus YOR136W, strain idh2, active compounds read low",0.992
same,normalized growth,"S. cerevisiae deletion strains, locus YOR144C, strain elg1, active compounds read low",1.01
same,normalized growth,"S. cerevisiae deletion strains, locus YOR184W, strain ser1, active compounds read low",0.988
same,normalized growth,"S. cerevisiae deletion strains, locus YOR231W, strain MKK1, active compounds read low",0.983
same,normalized growth,"S. cerevisiae deletion strains, locus YOR265W, strain rbl2, active compounds read low",0.987
same,normalized growth,"S. cerevisiae deletion strains, locus YOR270C, strain vph1, active compounds read low",1.01
same,normalized growth,"S. cerevisiae deletion strains, locus YOR290C, strain snf2, active compounds read low",0.982
same,normalized growth,"S. cerevisiae deletion strains, locus YOR316C, strain cot1, active compounds read low",1
same,normalized growth,"S. cerevisiae deletion strains, locus YPL051W, strain arl3, active compounds read low",0.97
same,normalized growth,"S. cerevisiae deletion strains, locus YPL055C, strain LGE1, active compounds read low",0.977
same,normalized growth,"S. cerevisiae deletion strains, locus YPL078C, strain atp4, active compounds read low",0.975
same,normalized growth,"S. cerevisiae deletion strains, locus YPL106C, strain sse1, active compounds read low",1.01
same,normalized growth,"S. cerevisiae deletion strains, locus YPL240C, strain hsp82, active compounds read low",1.02
same,normalized growth,"S. cerevisiae deletion strains, locus YPL241C, strain CIN2, active compounds read low",0.999
same,normalized growth,"S. cerevisiae deletion strains, locus YPL256C, strain CLN2, active compounds read low",0.972
same,normalized growth,"S. cerevisiae deletion strains, locus YPR119W, strain clb2, active compounds read low",1.01
same,normalized growth,"S. cerevisiae deletion strains, locus YPR141C, strain kar3, active compounds read low",1.01
same,normalized growth,"S. cerevisiae deletion strains, locus YPR163C, strain tif3, active compounds read low",1.02
same,normalized growth,"S. cerevisiae deletion strains, locus YPR167C, strain met16, active compounds read low",1.01
same,normalized growth,"S. cerevisiae deletion strains, strain wtn01, active compounds read low",1.02
same,normalized growth,"S. cerevisiae strains, strain wild type, active compounds read low",0.993
